The structures appear in SMILES notation. Results filed as inconclusive are left out. Activity calls are given as the source filed them. The call rests on the fitted dose curve; in most records, active means well fitted cell-killing curve with a large enough effect; inconclusive means small, poorly fitted or top-dose-only effect; inactive means flat fitted curve, though single readings scatter.
Potency means the concentration at half of the fitted maximal effect.

This assay is described as follows: DAPI mCherry counterscreen qHTS for Zika virus inhibitors. Further: nearly all actives have a fitted effect of over 55% in size. To be noted: Vero cells, DAPI nuclear count cytotoxicity, imaging 48-72 h, infected with Zika reporter virus, MOI 1; series mostly up to 32.6 µM. The procedure, abridged: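 Vero cells (5,000/well), plated overnight, given compounds then recombinant ZIKV-mCherry at MOI 1 for 48-72 hrs at 37 degrees C; PFA-fixed, Hoechst-stained and imaged; nuclei counted and mCherry-positive cells scored as percent infection.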
Take `Nc1ncnc2c([C@@H]3N[C@H](CO)[C@@H](O)[C@H]3O)c[nH]c12`: the Potency entry was “inactive”.

For `COc1ccc(/C=C(\C#N)c2nc(-c3cc4c(ccc5ccccc54)oc3=O)cs2)cc1O`, the Potency is 1 µM (active).

Consider `O=C(O)Cc1cccc(OCCCN(Cc2cccc(C(F)(F)F)c2Cl)CC(c2ccccc2)c2ccccc2)c1`, for which the Potency is 15.8 µM (active).

In the case of `O=C(O)COc1ccc(-c2nccc3c2C(=O)N(Cc2cccc(C(F)(F)F)c2)CC(COc2ccc4cnccc4c2)O3)cc1` (configuration not stated), the Potency entry is “inactive”.

Consider `CC(C)C1=CCC(C)(O)C(OC2OC(CO)C(O)C(O)C2O)C1` (configuration not stated), for which the Potency result was “inactive”.

Consider `Nc1c(N=Nc2ccc([N+](=O)[O-])cc2)c(S(=O)(=O)O)cc2cc(S(=O)(=O)O)c(/C=C/c3ccccc3)c(O)c12`, for which the Potency entry was “inactive”.

`N#CC(c1ccc(Cl)cc1)c1c(Cl)cc(-n2ncc(=O)[nH]c2=O)cc1Cl` (configuration not stated): the Potency is 25.1 µM (active).

Consider `COc1cnc(-c2ccc(Cn3c(CC(C)(C)C(=O)O)c(SC(C)(C)C)c4cc(OC[C@@H]5Cc6ccccc6N5C(C)=O)ccc43)cc2)nc1`, for which the Potency was 15.8 µM (active).

For `Cc1nn2c(=O)cc(COC(=O)c3ccc(NC(=O)c4ccc(C(C)(C)C)cc4)cc3)nc2s1`, the Potency was 28.2 µM (active).

With `Cc1c(NS(=O)(=O)c2ccccc2)cc(C(C)C)c(O)c1S(=O)(=O)c1ccc(Cl)cc1`, the Potency was 28.2 µM (active).

For `Cc1ccc(NC(=O)c2ccc3c(O)c(S(=O)(=O)c4ccc(Cl)cc4)c(=O)[nH]c3c2)cc1`, the Potency result is “inactive”.

As to `CCS(=O)(=O)c1cccc(C(=O)Nc2ccc(-c3nc4ccccc4s3)c(O)c2)c1`, the Potency is 14.1 µM (active).

For the origin of these results see PubChem BioAssay AID1347156 (National Center for Advancing Translational Sciences (NCATS), 2019).
